{"source": "PubChem BioAssay (Tox21)", "note": "“And” between values parts separate entries of the source, which are not always exact repeats. Equal values may be shown once. Inconclusive results are not listed. Unmarked numbers belong to inactive results. The source made the active and inactive calls. The call rests on the fitted dose curve; in most records, active means well fitted curve in the direction sought with a large enough effect in the repeat runs; inconclusive means weak or mixed curves; inactive means no such curve, though single readings can be large; an effect the other way counts as inactive or inconclusive. On the % scale 0 is the no-effect control and ±100 the full control effect; potency means the concentration at half of the fitted maximal effect.", "data": [{"experiment": "qHTS assay for identifying genotoxic compounds that show differential cytotoxicity against isogenic chicken DT40 cell lines with known DNA damage response pathways - Rev3 mutant cell line (AID 743014); further: nearly all actives have a fitted effect of over 55% in size", "conditions": "chicken DT40 Rev3-/- viability, CellTiter-Glo, 40 h; series mostly up to 68.4 µM; activity, negative = cytotoxicity: at the top concentration", "values": [{"smiles": "CC(=O)c1ccccc1O", "activity, negative = cytotoxicity": "-1.69%"}, {"smiles": "CC(=O)CC(C)C", "activity, negative = cytotoxicity": "4.37%"}, {"smiles": "CC(C)CCCC(C)N", "note": "(stereo not drawn)", "activity, negative = cytotoxicity": "-0.117%"}, {"smiles": "O=C1CC2CC1C1CCCC21", "note": "(stereo not drawn)", "activity, negative = cytotoxicity": "14.7%"}, {"smiles": "NS(=O)(=O)c1cc(C(=O)O)cc(N2CCCC2)c1Oc1ccccc1", "activity, negative = cytotoxicity": "0.198% [at 31.4 µM]"}, {"smiles": "Brc1c(NC2=NCCN2)ccc2nccnc12", "activity, negative = cytotoxicity": "-1.73%"}, {"smiles": "CCn1ccnc1CC1COc2ccccc2O1", "note": "(stereo not drawn)", "activity, negative = cytotoxicity": "4.61%"}, {"smiles": "C=C[Si](OC(=C)C)(OC(=C)C)OC(=C)C", "activity, negative = cytotoxicity": "-1.26%"}, {"smiles": "CCCCCCCCS(=O)(=O)Cl", "activity, negative = cytotoxicity": "-0.0818% [at 95 µM]"}, {"smiles": "C=C(C)CS(=O)(=O)O", "activity, negative = cytotoxicity": "9.62%"}, {"smiles": "CCN(CC)CCOCCOC(=O)C1(c2ccccc2)CCCC1", "Potency": "2.11 µM (active)"}, {"smiles": "O=C[C@H](O)[C@@H](O)[C@H](O)[C@H](O)CO", "Potency": "inactive"}, {"smiles": "C1CN(CCOCCN2CCOCC2)CCO1", "activity, negative = cytotoxicity": "-2.04%"}, {"smiles": "CN(C)CCCN1c2ccccc2CCc2ccc(Cl)cc21", "Potency": "7.5 µM (active) and 6.86 µM (active)"}, {"smiles": "CCOc1ccc(C(=O)OCCN(CC)CC)cc1", "Potency": "21.1 µM (active)"}, {"smiles": "C1OCOCO1", "activity, negative = cytotoxicity": "8.92% [at 95 µM]"}, {"smiles": "NC(=O)c1cn(Cc2c(F)cccc2F)nn1", "activity, negative = cytotoxicity": "13.1%"}, {"smiles": "C=CCCCCCCCCC=O", "activity, negative = cytotoxicity": "-19%"}, {"smiles": "Nc1c2c(nc3ccccc13)CCCC2O", "note": "(stereo not drawn)", "activity, negative = cytotoxicity": "15.4%"}, {"smiles": "CC(C)c1cc2c(cc1S(=O)(=O)O)[C@@]1(C)CCC[C@@](C)(C(=O)O)[C@@H]1CC2", "activity, negative = cytotoxicity": "5.91%"}, {"smiles": "C[N+](C)(C)CC(O)CC(=O)[O-]", "note": "(stereo not drawn)", "activity, negative = cytotoxicity": "4.84%"}, {"smiles": "CCC=O", "activity, negative = cytotoxicity": "1.73% [at 95 µM]"}, {"smiles": "O=C(O)Cc1ccc(CCNS(=O)(=O)c2ccc(Cl)cc2)cc1", "activity, negative = cytotoxicity": "0.126%"}]}, {"experiment": "qHTS assay for identifying genotoxic compounds that show differential cytotoxicity against isogenic chicken DT40 cell lines with known DNA damage response pathways - Rad54/Ku70 mutant cell line (AID 743015); further: nearly all actives have a fitted effect of over 60% in size", "conditions": "DT40 Rad54/Ku70 mutant viability, CellTiter-Glo, 40 h; series mostly up to 66.8 µM; activity change, negative = cytotoxicity: at the top concentration", "values": [{"smiles": "CC(=O)c1ccccc1O", "activity change, negative = cytotoxicity": "-2.44%"}, {"smiles": "Cc1[nH]c(=O)c(C#N)cc1-c1ccc2nccn2c1", "activity change, negative = cytotoxicity": "-1.31%"}, {"smiles": "CC(=O)CC(C)C", "activity change, negative = cytotoxicity": "-0.684%"}, {"smiles": "CC(C)CCCC(C)N", "note": "(stereo not drawn)", "activity change, negative = cytotoxicity": "2.36%"}, {"smiles": "N=C(N)c1ccccc1", "activity change, negative = cytotoxicity": "4.72%"}, {"smiles": "NCCc1cnc[nH]1", "activity change, negative = cytotoxicity": "7.05%"}, {"smiles": "COc1c(N2C[C@@H]3CCCN[C@@H]3C2)c(F)cc2c(=O)c(C(=O)O)cn(C3CC3)c12", "activity change, negative = cytotoxicity": "-3.82%"}, {"smiles": "O=C1CC2CC1C1CCCC21", "note": "(stereo not drawn)", "activity change, negative = cytotoxicity": "8.92%"}, {"smiles": "NS(=O)(=O)c1cc(C(=O)O)cc(N2CCCC2)c1Oc1ccccc1", "activity change, negative = cytotoxicity": "-4.07% [at 30.7 µM]"}, {"smiles": "CCn1ccnc1CC1COc2ccccc2O1", "note": "(stereo not drawn)", "activity change, negative = cytotoxicity": "-0.707%"}, {"smiles": "C=C[Si](OC(=C)C)(OC(=C)C)OC(=C)C", "activity change, negative = cytotoxicity": "-5.41%"}, {"smiles": "CCCCCCCCS(=O)(=O)Cl", "activity change, negative = cytotoxicity": "9.57% [at 95.1 µM]"}, {"smiles": "CCOC(=O)[C@H](CCc1ccccc1)N[C@@H](C)C(=O)N1[C@H](C(=O)O)C[C@@H]2CCC[C@@H]21", "activity change, negative = cytotoxicity": "8.46%"}, {"smiles": "C=C(C)CS(=O)(=O)O", "activity change, negative = cytotoxicity": "-0.231%"}, {"smiles": "CCN(CC)CCOCCOC(=O)C1(c2ccccc2)CCCC1", "Potency": "5.96 µM (active)"}, {"smiles": "O=C[C@H](O)[C@@H](O)[C@H](O)[C@H](O)CO", "Potency": "inactive"}, {"smiles": "Nc1nc2c(ncn2COC(CO)CO)c(=O)[nH]1", "Potency": "8.04 µM (active)"}, {"smiles": "C1CN(CCOCCN2CCOCC2)CCO1", "activity change, negative = cytotoxicity": "4.6%"}, {"smiles": "CN(C)CCCN1c2ccccc2CCc2ccc(Cl)cc21", "Potency": "9.44 µM (active) and 7.7 µM (active)"}, {"smiles": "CCOc1ccc(C(=O)OCCN(CC)CC)cc1", "Potency": "26.6 µM (active)"}, {"smiles": "Cc1cccn2c(=O)c(-c3nnn[nH]3)cnc12", "activity change, negative = cytotoxicity": "1.49%"}, {"smiles": "C1OCOCO1", "activity change, negative = cytotoxicity": "5.45% [at 95.1 µM]"}, {"smiles": "NC(=O)c1cn(Cc2c(F)cccc2F)nn1", "activity change, negative = cytotoxicity": "1.74%"}, {"smiles": "C=CCCCCCCCCC=O", "activity change, negative = cytotoxicity": "-19.3%"}, {"smiles": "Nc1c2c(nc3ccccc13)CCCC2O", "note": "(stereo not drawn)", "activity change, negative = cytotoxicity": "2.94%"}, {"smiles": "CC(C)c1cc2c(cc1S(=O)(=O)O)[C@@]1(C)CCC[C@@](C)(C(=O)O)[C@@H]1CC2", "activity change, negative = cytotoxicity": "11%"}, {"smiles": "CCC=O", "activity change, negative = cytotoxicity": "5.2% [at 95.1 µM]"}, {"smiles": "CN1CCN(c2cc3c(cc2F)c(=O)c(C(=O)O)cn3-c2ccc(F)cc2)CC1", "Potency": "29.8 µM (active)"}, {"smiles": "Cc1c(NC(C)C)c(=O)n(-c2ccccc2)n1C", "activity change, negative = cytotoxicity": "13.5%"}, {"smiles": "NS(=O)(=O)c1ccc(C(=O)O)cc1", "activity change, negative = cytotoxicity": "5.13%"}, {"smiles": "COC(=O)[C@@H](N)Cc1ccc(O)c(O)c1", "Potency": "33.5 µM (active)"}, {"smiles": "CCOC(=O)C(=O)OCC", "activity change, negative = cytotoxicity": "-3.9%"}, {"smiles": "CCCCCCOC(=O)CCCCC(=O)OCCCCCC", "activity change, negative = cytotoxicity": "-1.41%"}, {"smiles": "O=C(O)Cc1ccc(CCNS(=O)(=O)c2ccc(Cl)cc2)cc1", "activity change, negative = cytotoxicity": "3.42%"}]}, {"experiment": "qHTS assay to identify small molecule antagonists of the androgen receptor (AR) signaling pathway - cell viability counter screen (AID 743033; further: nearly all actives have a fitted effect of over 45% in size)", "conditions": "AR-bla HEK293 viability, CellTiter-Glo luminescence, 16 h; series mostly up to 58.5 µM; activity change, negative = cytotoxicity: at the top concentration", "values": [{"smiles": "CC(=O)c1ccccc1O", "activity change, negative = cytotoxicity": "5.65%"}, {"smiles": "Cc1[nH]c(=O)c(C#N)cc1-c1ccc2nccn2c1", "activity change, negative = cytotoxicity": "2.28%"}, {"smiles": "CC(=O)CC(C)C", "activity change, negative = cytotoxicity": "3.4%"}, {"smiles": "CC(C)CCCC(C)N", "note": "(stereo not drawn)", "activity change, negative = cytotoxicity": "2.93%"}, {"smiles": "N=C(N)c1ccccc1", "activity change, negative = cytotoxicity": "13.2%"}, {"smiles": "NCCc1cnc[nH]1", "activity change, negative = cytotoxicity": "8.61%"}, {"smiles": "COc1c(N2C[C@@H]3CCCN[C@@H]3C2)c(F)cc2c(=O)c(C(=O)O)cn(C3CC3)c12", "Potency": "inactive"}, {"smiles": "CCO/C([O-])=N/c1c[n+](N2CCOCC2)no1", "activity change, negative = cytotoxicity": "-21.6% [at 27 µM]"}, {"smiles": "O=C1CC2CC1C1CCCC21", "note": "(stereo not drawn)", "activity change, negative = cytotoxicity": "18.6%"}, {"smiles": "NS(=O)(=O)c1cc(C(=O)O)cc(N2CCCC2)c1Oc1ccccc1", "activity change, negative = cytotoxicity": "-16.8% [at 27 µM]"}, {"smiles": "CCn1ccnc1CC1COc2ccccc2O1", "note": "(stereo not drawn)", "activity change, negative = cytotoxicity": "8.37%"}, {"smiles": "C=C[Si](OC(=C)C)(OC(=C)C)OC(=C)C", "activity change, negative = cytotoxicity": "3.13%"}, {"smiles": "CCCCCCCCS(=O)(=O)Cl", "activity change, negative = cytotoxicity": "-9.86% [at 78.9 µM]"}, {"smiles": "CCOC(=O)[C@H](CCc1ccccc1)N[C@@H](C)C(=O)N1[C@H](C(=O)O)C[C@@H]2CCC[C@@H]21", "activity change, negative = cytotoxicity": "-0.61%"}, {"smiles": "C=C(C)CS(=O)(=O)O", "activity change, negative = cytotoxicity": "1.72%"}, {"smiles": "CCN(CC)CCOCCOC(=O)C1(c2ccccc2)CCCC1", "activity change, negative = cytotoxicity": "6.44%"}, {"smiles": "O=C[C@H](O)[C@@H](O)[C@H](O)[C@H](O)CO", "Potency": "inactive"}, {"smiles": "C1CN(CCOCCN2CCOCC2)CCO1", "activity change, negative = cytotoxicity": "5.64%"}, {"smiles": "CN1CC(=O)NC1=N", "activity change, negative = cytotoxicity": "-4.39%"}, {"smiles": "CN(C)CCCN1c2ccccc2CCc2ccc(Cl)cc21", "Potency": "24.5 µM (active)"}, {"smiles": "CCOc1ccc(C(=O)OCCN(CC)CC)cc1", "activity change, negative = cytotoxicity": "5.02%"}, {"smiles": "Cc1cccn2c(=O)c(-c3nnn[nH]3)cnc12", "activity change, negative = cytotoxicity": "-1.96%"}, {"smiles": "C1OCOCO1", "activity change, negative = cytotoxicity": "-0.264% [at 78.9 µM]"}, {"smiles": "NC(=O)c1cn(Cc2c(F)cccc2F)nn1", "activity change, negative = cytotoxicity": "7.97%"}, {"smiles": "C=CCCCCCCCCC=O", "activity change, negative = cytotoxicity": "1.91%"}, {"smiles": "Nc1c2c(nc3ccccc13)CCCC2O", "note": "(stereo not drawn)", "activity change, negative = cytotoxicity": "0.23%"}, {"smiles": "CC(C)c1cc2c(cc1S(=O)(=O)O)[C@@]1(C)CCC[C@@](C)(C(=O)O)[C@@H]1CC2", "activity change, negative = cytotoxicity": "0.235%"}, {"smiles": "CCC=O", "activity change, negative = cytotoxicity": "1.48% [at 78.9 µM]"}, {"smiles": "C=C1CC[C@H]2C[C@@H]1C2(C)C", "activity change, negative = cytotoxicity": "-6.17%"}, {"smiles": "Cc1c(NC(C)C)c(=O)n(-c2ccccc2)n1C", "activity change, negative = cytotoxicity": "0.78%"}, {"smiles": "NS(=O)(=O)c1ccc(C(=O)O)cc1", "activity change, negative = cytotoxicity": "2.35%"}, {"smiles": "COC(=O)[C@@H](N)Cc1ccc(O)c(O)c1", "activity change, negative = cytotoxicity": "0.521%"}, {"smiles": "COc1nc(N)nc2c1ncn2[C@@H]1O[C@H](CO)[C@@H](O)[C@@H]1O", "activity change, negative = cytotoxicity": "-1.35%"}, {"smiles": "CCOC(=O)C(=O)OCC", "activity change, negative = cytotoxicity": "-4.1%"}, {"smiles": "CCCCCCOC(=O)CCCCC(=O)OCCCCCC", "activity change, negative = cytotoxicity": "-8.3%"}, {"smiles": "O=C(O)Cc1ccc(CCNS(=O)(=O)c2ccc(Cl)cc2)cc1", "activity change, negative = cytotoxicity": "9.06%"}]}]}
